ST2 inh: IL1RL1 inhibition; actives 2.3% (n = 78,000); AlphaLISA ST2-Fc/biotin-IL-33 interaction, 1 h; AID 1259354; inhibition, % for hits at 17 µM; in the data active = inhibition above about 30%
Target sequence (Q01638 whole entry, looked up): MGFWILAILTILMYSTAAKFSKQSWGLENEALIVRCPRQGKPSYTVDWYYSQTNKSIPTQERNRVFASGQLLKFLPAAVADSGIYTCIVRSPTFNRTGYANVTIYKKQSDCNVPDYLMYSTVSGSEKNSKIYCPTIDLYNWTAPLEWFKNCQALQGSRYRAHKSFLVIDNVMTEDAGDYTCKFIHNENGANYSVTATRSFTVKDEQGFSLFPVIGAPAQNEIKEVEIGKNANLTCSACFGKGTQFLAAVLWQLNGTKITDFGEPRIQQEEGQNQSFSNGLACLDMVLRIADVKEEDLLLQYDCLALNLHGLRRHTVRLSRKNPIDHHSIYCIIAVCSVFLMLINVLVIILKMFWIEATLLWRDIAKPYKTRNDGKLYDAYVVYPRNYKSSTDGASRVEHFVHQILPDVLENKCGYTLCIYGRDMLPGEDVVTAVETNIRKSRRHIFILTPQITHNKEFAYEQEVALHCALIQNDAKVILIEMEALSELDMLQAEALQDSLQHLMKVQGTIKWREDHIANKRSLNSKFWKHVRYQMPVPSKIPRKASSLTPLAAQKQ
Hits are given with their value; ! = a repeat was not active. This is one part of a sample in which hits are shown more often than they occur.

How did CC(C)c1cc(C2CCN(Cc3cc(F)cc(F)c3)CC2)[nH]n1 do in these assays?
ST2 inh: inactive

What do the screens show for `O=[N+]([O-])c1cccc(-c2ncnn2-c2ccc(Br)cc2F)c1`?
ST2 inh: inactive

Results for CC1=C(C(N)=O)C(c2cccc(F)c2)n2nc(SCc3ccccc3)nc2N1 (stereo not drawn) ?
ST2 inh: 32.0%!

Results for O=C(CNS(=O)(=O)c1cccs1)NCc1cccnc1 ?
ST2 inh: 79.0%

Results for CC1=C(/C=C/c2ccc(Cl)cc2Cl)C(=O)c2ccccc2C1=O ?
ST2 inh: 37.0%

Results for Cc1ccc(C(=O)N(CCCN(C)C)CC2CCN(C3Cc4ccccc4C3)CC2)s1 ?
ST2 inh: inactive

How did CN1C[C@@H](NC(=O)C2CCCCC2)C[C@H]1c1nc(-c2ccccc2)no1 do in these assays?
ST2 inh: inactive

How did N#CCOc1nc(N2CCCCC2)nc(N2CCCCC2)n1 do in these assays?
ST2 inh: inactive

Results for Cc1ncc2c(c1CNC(=O)/C=C/c1cccs1)CCN(C(=O)COc1ccccc1)C2 ?
ST2 inh: inactive

What do the screens show for `Cc1cc(NC(=O)c2ccc(Br)o2)nc2c1c(=O)oc1ccccc12`?
ST2 inh: inactive

Results for C=CCN(CC=C)C(=O)C(c1ccccc1)c1ccccc1 ?
ST2 inh: inactive

How did N#Cc1c(C(F)(F)F)cc(NCCN2CCOCC2)n2c1nc1ccccc12 do in these assays?
ST2 inh: 34.0%

Results for Cc1cccc(-c2nc(S(=O)(=O)c3ccccc3)c(N3CCOCC3)o2)c1 ?
ST2 inh: inactive

Results for CC(O)(CC(=O)O)CC(=O)OC1[C@H](OC(=O)/C=C/c2ccc(O)c(O)c2)CC(O)(C(=O)O)C[C@H]1OC(=O)/C=C/c1ccc(O)c(O)c1 (stereo partly drawn) ?
ST2 inh: inactive

Results for O=C1CC(c2ccc3c(c2)OCCO3)c2cnn(Cc3ccncc3)c2N1 (stereo not drawn) ?
ST2 inh: inactive

What do the screens show for `COc1ccc(C2C(C#N)=C(N)Oc3n[nH]c(C)c32)cc1COc1cccc(Cl)c1` (stereo not drawn)?
ST2 inh: inactive

How did Cc1cc(C)c(NC(=O)C2CCCN2C23C[C@@H]4C[C@@H](CC(O)(C4)C2)C3)c(C)c1 (stereo partly drawn) do in these assays?
ST2 inh: inactive

How did Cc1ccc(C(=O)c2ccc(Cl)cc2)cc1[N+](=O)[O-] do in these assays?
ST2 inh: 42%

What do the screens show for `CCSc1sc(CC)cc1C(N)=O`?
ST2 inh: inactive

How did Cc1nc(N(C)C)nc(N2CCCC3(CC2)CN(C)C(=O)O3)c1C (stereo not drawn) do in these assays?
ST2 inh: inactive

How did CCC(Sc1nc2c(c(=O)n1-c1ccc(Cl)cc1)SCC2)C(=O)OC (stereo not drawn) do in these assays?
ST2 inh: inactive

What do the screens show for `Cc1[nH]cnc1C(=O)N1CCC(c2ccncc2)CC1`?
ST2 inh: inactive

What do the screens show for `CC(C)COc1ccc2c(c1)c1c3n2CCNC3CCC1` (stereo not drawn)?
ST2 inh: inactive

Results for Cc1cc(C)c(C#N)c(Nc2ccc(Cl)c(Cl)c2)n1 ?
ST2 inh: inactive

How did CNc1nc(N2CCOC(C(F)(F)F)C2)ncc1F (stereo not drawn) do in these assays?
ST2 inh: inactive

Results for Cc1ccc(N2C(=O)CC(Sc3ncn[nH]3)C2=O)cc1C (stereo not drawn) ?
ST2 inh: 36%

How did CCCCN(C)C(=O)c1nn(-c2ccc(Cl)cc2)c(=O)c2ccccc12 do in these assays?
ST2 inh: inactive

What do the screens show for `Cc1ccccc1-n1nc2c(c1NC(=O)c1ccc(F)cc1)CS(=O)C2` (stereo not drawn)?
ST2 inh: inactive

How did COc1cc(-c2nc3cnccn3c2Nc2ccc3c(c2)OCCO3)ccc1O do in these assays?
ST2 inh: inactive

What do the screens show for `CCOC(=O)CN(Cc1ccc(Cl)cc1)S(=O)(=O)c1ccc(C(C)(C)C)cc1`?
ST2 inh: inactive

How did Cc1ccc(C2C(C#N)=C(N)SC(N)=C2C#N)o1 do in these assays?
ST2 inh: 32%

What do the screens show for `COc1cc(/C=C2/C(=O)NN(c3ccc(Cl)cc3)C2=O)cc([N+](=O)[O-])c1O`?
ST2 inh: inactive

How did O=C(CC(c1ccccc1)c1ccccc1)Nc1ccc(S(=O)(=O)Nc2ncccn2)cc1 do in these assays?
ST2 inh: inactive

Results for Cc1ccc(-n2c(SCC(=O)NCCc3ccccc3)nc3c(c2=O)SCC3)cc1 ?
ST2 inh: 31.0%

Results for CN(Cc1cn[nH]c1-c1ccc(F)cc1)Cc1cccn1-c1nccs1 ?
ST2 inh: inactive

What do the screens show for `O=C1c2ccc(F)cc2C(=O)N1Cc1ccc(F)cc1`?
ST2 inh: inactive

What do the screens show for `Cc1cc(C)c(C(=O)NCCCc2nc3ccccc3n2C)c(=O)[nH]1`?
ST2 inh: inactive

Results for COc1ccc(C)cc1NC(=O)CNC(=O)c1cn(-c2ccccc2OC)c(=O)c2ccccc12 ?
ST2 inh: inactive

How did CN(C)CCN(C)Cc1ccccc1Cl do in these assays?
ST2 inh: inactive

Results for Cc1cc2oc(=O)cc(C)c2cc1NC(=O)c1cnccc1C ?
ST2 inh: inactive

What do the screens show for `CCN(CC)CC(O)COc1cc([N+](=O)[O-])ccc1N1CCCC1` (stereo not drawn)?
ST2 inh: inactive

Results for CCCCSc1nc2c([nH]c3ccccc32)c(=O)n1C ?
ST2 inh: inactive

What do the screens show for `c1ccc(-c2ccccc2-n2cnnc2)cc1`?
ST2 inh: inactive

How did CCOc1ccc(C(=O)Nc2cccc(Cl)c2)cc1Br do in these assays?
ST2 inh: inactive

Results for CC1=C(C(=O)Nc2ccc(C)cc2C)C(c2ccccc2Cl)n2ncnc2N1 (stereo not drawn) ?
ST2 inh: inactive

Results for Oc1c(C=Nc2ccc(Br)cc2)[nH]c2ccc(Br)c(Cl)c12 ?
ST2 inh: 30.0%

What do the screens show for `CCOc1ccc2nc(N=Cc3nc(-c4ccc(Br)cc4)oc3O)sc2c1`?
ST2 inh: inactive

How did CCOC(=O)C1(Cc2ccc(F)cc2F)CCCN(S(=O)(=O)CC(F)(F)F)C1 (stereo not drawn) do in these assays?
ST2 inh: inactive

What do the screens show for `CN1C[C@@H](NC(=O)CC(C)(C)CC(=O)O)C[C@H]1c1nc(-c2ccccn2)no1`?
ST2 inh: inactive

Results for O=C(CCCn1c(=O)c2sccc2n(Cc2ccccc2F)c1=O)NCc1ccco1 ?
ST2 inh: inactive

What do the screens show for `Cc1cc(C)n(Cc2cc(C(=O)NCCN3CCOCC3)n[nH]2)n1`?
ST2 inh: inactive

How did CCCc1cc2c(=O)c(-c3ccc4c(c3)OCCO4)c(CC)oc2cc1O do in these assays?
ST2 inh: inactive

What do the screens show for `COc1ccccc1/C=C1/SC(=Nc2ccccc2Cl)NC1=O`?
ST2 inh: 33%

Results for Clc1ccc(OC2=C(c3ccccc3)N3CCN=C3S2)cc1 ?
ST2 inh: 45%

What do the screens show for `O=C(Nc1nc(-c2cc3ccccc3oc2=O)cs1)c1cc(=O)c2ccccc2o1`?
ST2 inh: inactive

What do the screens show for `COc1ccccc1C=C1C(=O)OC(C)(c2ccccc2)OC1=O` (stereo not drawn)?
ST2 inh: inactive

What do the screens show for `CC(=O)c1ccc(N2CN=c3s/c(=C\c4ccc(I)o4)c(=O)n3C2)cc1`?
ST2 inh: inactive

What do the screens show for `CC(=O)NCCC1=CCCN(CC(=O)Nc2ccc(C)cn2)C1`?
ST2 inh: inactive

How did Cc1ccc(NC(=O)c2ccc(C(=O)Nc3ccc(C)cc3)cc2)cc1 do in these assays?
ST2 inh: inactive

How did COc1cccc(/C=C2\CS/C(=C\c3cccc(OC)c3OC)C2=O)c1OC do in these assays?
ST2 inh: 39%

From PubChem
